# In PubChem BioAssay (Tox21):
# A number with no mark means an inactive call. Unless noted, the call rests on the fitted dose curve; in most records, active means well fitted curve in the direction sought with a large enough effect in the repeat runs; inconclusive means weak or mixed curves; inactive means no such curve, though single readings can be large; an effect the other way counts as inactive or inconclusive. Results filed as inconclusive are left out.
# Target: Androgen receptor (Homo sapiens) (UniProt P10275)
# Sequence (P10275 whole entry, looked up): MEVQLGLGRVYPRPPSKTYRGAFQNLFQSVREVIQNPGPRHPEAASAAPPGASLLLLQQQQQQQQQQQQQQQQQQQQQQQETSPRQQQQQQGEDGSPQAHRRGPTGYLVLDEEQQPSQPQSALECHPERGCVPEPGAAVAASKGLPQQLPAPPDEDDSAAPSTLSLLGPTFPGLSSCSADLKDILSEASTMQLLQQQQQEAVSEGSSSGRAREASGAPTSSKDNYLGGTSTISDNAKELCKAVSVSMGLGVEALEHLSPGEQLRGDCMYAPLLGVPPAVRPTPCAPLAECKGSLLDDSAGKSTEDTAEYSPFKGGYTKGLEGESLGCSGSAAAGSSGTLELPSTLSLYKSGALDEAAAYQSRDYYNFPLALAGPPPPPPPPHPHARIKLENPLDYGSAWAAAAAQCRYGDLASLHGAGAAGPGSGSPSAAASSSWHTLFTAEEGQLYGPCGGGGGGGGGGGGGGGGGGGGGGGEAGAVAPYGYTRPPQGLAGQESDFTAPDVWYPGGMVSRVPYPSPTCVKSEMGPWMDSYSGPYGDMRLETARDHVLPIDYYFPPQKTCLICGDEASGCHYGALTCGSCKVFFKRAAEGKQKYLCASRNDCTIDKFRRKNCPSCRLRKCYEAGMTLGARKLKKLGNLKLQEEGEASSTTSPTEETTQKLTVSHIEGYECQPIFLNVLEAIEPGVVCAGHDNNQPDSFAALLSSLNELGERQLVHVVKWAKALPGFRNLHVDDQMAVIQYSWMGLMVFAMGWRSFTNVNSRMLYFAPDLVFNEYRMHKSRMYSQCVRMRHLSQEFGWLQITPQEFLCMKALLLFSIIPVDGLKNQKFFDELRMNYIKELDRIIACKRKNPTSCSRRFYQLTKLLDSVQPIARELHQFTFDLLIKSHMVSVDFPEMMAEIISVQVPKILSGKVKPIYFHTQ
# Assay: qHTS assay to identify small molecule agonists of the androgen receptor (AR) signaling pathway (AID 743036; active means well fitted activation curve with a large enough effect in the signal ratio in the repeat runs, with a control signal flat, not every such curve was filed as active; the % refers to the signal ratio)
# Conditions: HEK293 AR-UAS-bla GripTite, beta-lactamase FRET ratio, 16 h; series mostly up to 62.4 µM; activation: at the top concentration
# Method in brief: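 Activation was read as beta-lactamase FRET signal from LiveBLAzer B/G substrate, added for 2 h at room temperature. Before that, GeneBLAzer AR-UAS-bla GripTite (HEK293) cells had 16 h compound exposure at 37C.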
# On the % scale 0 is the no-effect control and ±100 the full control effect.
row,SMILES,activation
1,C=CCCCCCCCCCCC,-0.154% [at 6.9 µM]
2,CCCCCCCCCCCCCC(=O)OC,-3.13%
3,O=C(O)c1ccccc1C(=O)Nc1ccc(S(=O)(=O)Nc2nccs2)cc1,-6.58%
4,COc1ccc(/C=N/NC(=O)c2ccncc2)cc1OC,-6.49%
5,O=C(CN1CCN(Cc2ccc3c(c2)OCO3)CC1)N1c2ccccc2Sc2ccccc21,-1.67%
6,O=C1c2ccccc2-c2ccccc21,0.004% [at 79.1 µM]
7,O=C1OC(=O)c2cc(Oc3ccc4c(c3)C(=O)OC4=O)ccc21,-2.78%
8,Nc1cc(C(=O)O)ccc1Cl,0.401%

# Target: Androgen receptor (Homo sapiens) (UniProt P10275)
# Assay: qHTS assay to identify small molecule agonists of the androgen receptor (AR) signaling pathway using the MDA cell line (AID 743040; further: nearly all actives have a fitted effect of over 20% in size)
# Conditions: MDA-kb2 AR-luc cells, MMTV luciferase, 16 h, active compounds read high; series mostly up to 70.3 µM; activity change: at the top concentration
# Method in brief: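 Luminescence from ONE-Glo, read after 30 min at room temperature, reflects MMTV-driven luciferase in MDA-kb2 cells (AR- and GR-responsive). Treatment lasted 16 h at 37C, 0% CO2.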
row,SMILES,activity change
1,C=CCCCCCCCCCCC,4.86% [at 8.47 µM]
2,CCCCCCCCCCCCCC(=O)OC,-0.177%
3,O=C(O)c1ccccc1C(=O)Nc1ccc(S(=O)(=O)Nc2nccs2)cc1,0.757%
4,COc1ccc(/C=N/NC(=O)c2ccncc2)cc1OC,0.0486%
5,O=C(CN1CCN(Cc2ccc3c(c2)OCO3)CC1)N1c2ccccc2Sc2ccccc21,-6.06%
6,O=C1c2ccccc2-c2ccccc21,-0.527% [at 95 µM]
7,O=C1OC(=O)c2cc(Oc3ccc4c(c3)C(=O)OC4=O)ccc21,0.172%
8,Nc1cc(C(=O)O)ccc1Cl,0.575%

# Test system: not listed separately
# Assay: qHTS assay to identify small molecule antagonists of the androgen receptor (AR) signaling pathway using the MDA cell line - cell viability counter screen (AID 743041; further: nearly all actives have a fitted effect of over 45% in size)
# Conditions: MDA-kb2 viability, CellTiter-Fluor, 16 h, cells co-treated with R1881 androgen agonist; series mostly up to 70.3 µM; viability change, negative = cytotoxic: at the top concentration
# Method in brief: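 Viability counter screen run alongside the AR antagonist reporter: cells seeded 5 h before compound, R1881 added, 16 h incubation at 37C without CO2, fluorescent CellTiter-Fluor signal quantified.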
row,SMILES,"viability change, negative = cytotoxic"
1,CCCCC/C=C/CC(=O)OC,-0.564%
2,Cc1nc2ccccc2c(=O)o1,1.05% [at 95 µM]
3,CCN(CCO)c1cccc(C)c1,1.41%
4,C=CCCCCCCCCCCC,-1.53% [at 8.47 µM]
5,CCCCCCCCCCCCCC(=O)OC,-14.6%
6,NC(Cc1c[nH]c2ccccc12)C(=O)O (configuration not stated),-2.87%
7,CNC(=O)C(c1ccccc1)c1ccccc1,14.9%
8,Cc1nc(C)nc(N2C[C@@H](C)N(c3ccnc([C@@H](C)O)n3)[C@@H](C)C2)n1,-1.48%
9,NS(=O)(=O)c1cc2c(cc1Cl)NC(C(Cl)Cl)NS2(=O)=O (configuration not stated),-2.24% [at 32.5 µM]
10,O=C(O)c1ccccc1C(=O)Nc1ccc(S(=O)(=O)Nc2nccs2)cc1,5.52%
11,C[C@H](CCC(=O)NCC(=O)O)[C@H]1CC[C@H]2[C@@H]3[C@H](O)C[C@@H]4C[C@H](O)CC[C@]4(C)[C@H]3C[C@H](O)[C@]12C,-5.32%
12,COc1ccc(/C=N/NC(=O)c2ccncc2)cc1OC,-10.7%
13,C=CCOc1cc(Cl)ccc1C(=O)NCCN(CC)CC,-5.26%
14,O=C(CN1CCN(Cc2ccc3c(c2)OCO3)CC1)N1c2ccccc2Sc2ccccc21,-6.98%
15,O=C1c2ccccc2-c2ccccc21,6.77% [at 95 µM]
16,CC(C)COC(=O)/C=C/c1ccccc1,0.274%

row,SMILES,"viability change, negative = cytotoxic"
1,CN(C1CCCCC1)S(=O)(=O)c1ccccc1N,10.7%
2,Nc1cc(C(=O)O)ccc1Cl,-2.38%
3,CCc1nccnc1C,8.94%
4,CC(=O)OCCCc1ccccc1,2.62%
5,CC(C)COC(=O)CCCCC(=O)OCC(C)C,3.15%
6,CCN1CN(CC)CN(CC)C1,-1.89%
7,CCS(=O)(=O)CCn1c([N+](=O)[O-])cnc1C,1.34% [at 32.5 µM]
8,CC(C)=CC(C)(C)C,5.01%
9,OC[C@@H](O)[C@H](O)[C@@H](O)[C@@H](O)CO,-7.23%
10,CCC(=O)OCCC(C)CCC=C(C)C (configuration not stated),-2.97%
11,FC(F)(F)c1ccc(Cl)cc1Cl,4.48%
12,O=c1cc(O)c(Cl)c[nH]1,-2.43%
13,CC(=O)c1ccc(OCC(=O)N2CCCCC2)cc1,0.261%
14,CCCCCCCCCCCCC,-13.3%
15,COc1ccc(NS(=O)(=O)c2ccc(N)cc2)nn1,-0.117% [at 32.5 µM]
